Reference: PubChem BioAssay (NCI)
Several values for one entry are separate records, joined by “and”; a condition that tells them apart may be missing. Equal values may be shown once. About 83,000 compounds went through this panel and 20% of them were active in at least one assay; those are over-represented in the sample as a whole.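 The test compound was applied at a single concentration to cells in 96-well plates for 48 hours, and percent growth was recorded.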 Activity calls are given as the source filed them. Rule for the calls: active = growth percent below 10; inactive = the rest.

Test system: UO-31 renal
Test: NCI-60 one-dose screen, 48 h (100 = growth as untreated, 0 = no growth, -100 = all killed)
Settings: 10 µM unless noted

Row | SMILES | growth
1 | OCCN1CCCCCCC1 | 88% (inactive)
2 | O=[N+]([O-])c1cccc(SSc2cccc([N+](=O)[O-])c2)c1 | 86.5% (inactive)
3 | CCc1cc(C)cc(O)c1 | 77.3% (inactive)
4 | O=C(CO)C(O)C(O)C(O)C(O)CO (centres undefined) | 97.8% (inactive) and 96.6% (inactive)
5 | Nc1ncnc2c1ncn2C1OC(COP(=O)(O)O)C(O)C1O (centres undefined) | 100% (inactive)
6 | c1ccc(CNCCNCc2ccccc2)cc1 | 79.4% (inactive)
7 | Cc1cc2ccccc2cn1 | 83.2% (inactive) and 82.6% (inactive)
8 | CCCCCCCCCCNC(=O)CI | -90.1% (active)
9 | O=C1OC(c2ccccc2)=N/C1=C\c1ccccc1 | 95.2% (inactive)
10 | Cc1cc(-c2cc(C)c(O)c(C)c2)cc(C)c1O | 77.1% (inactive)
11 | O=C(O)CCCl | 97% (inactive)
12 | O=c1n(CC2CO2)c(=O)n(CC2CO2)c(=O)n1CC1CO1 (centres undefined) | 38.2% (inactive)
13 | Cl | 87.1% (inactive)
14 | O=c1[nH]cnc2c1ncn2C1OC(CO)C(O)C1O (centres undefined) | 113% (inactive) and 102% (inactive) and 55.3% (inactive)
15 | COc1cc(C(O)C2C(=O)OCC2C2(c3ccc4c(c3)OCO4)SCCCS2)cc(OC)c1OC (centres undefined) | 93.2% (inactive)
16 | CC(=O)NCC(=O)c1ccc([N+](=O)[O-])cc1 | 80.5% (inactive)
17 | CC(C)NCC(O)c1ccc(O)c(O)c1 (centres undefined) | 82.6% (inactive) and 106% (inactive) and 76.1% (inactive)

Row | SMILES | growth
18 | CN1CNC(=O)NC1 | 98.5% (inactive) and 87.6% (inactive)
19 | O=C(O)/C=C\C(=O)Nc1cccc2ccccc12 | 59.7% (inactive) and 72% (inactive)
20 | Brc1ccc(SSc2ccc(Br)cc2)cc1 | 49.6% (inactive)
21 | c1ccc(-c2nc3ccccc3s2)cc1 | 66.9% (inactive)
22 | COc1ccc(N/C=C/C2=[N+](C)c3ccccc3C2(C)C)c(OC)c1 | 78.8% (inactive)
23 | COc1ccc(C(=O)CC(c2ccccc2)C(C#N)c2ccccc2)cc1 (centres undefined) | 69.2% (inactive)
24 | CCOC(=O)c1c(C)cc(=O)oc1C | 88.9% (inactive)
25 | CCCCCCCCCCCCCCCc1ccc(N)c(OC2OC(CO)C(O)C(O)C2O)c1 (centres undefined) | 57.6% (inactive)
26 | CC(=O)OC(C)C(=O)NCC(C)O (centres undefined) | 82.4% (inactive)
27 | OC1COC(OCc2ccccc2)C(O)C1O (centres undefined) | 81.9% (inactive)
28 | NC(=O)NCCCC(N)C(=O)O (centres undefined) | 82.8% (inactive)
29 | ClCCOCCOc1ccc(C2CCCCC2)cc1 | 99.5% (inactive)
30 | Fc1ccc([I+]c2ccc(F)cc2)cc1 | 74.6% (inactive)
31 | CC(C)C(C)(C)c1ccc(O)cc1 | 98.1% (inactive)
32 | Cn1cnc([N+](=O)[O-])c1Sc1ncn[nH]1 | 82.9% (inactive)
33 | O=C(Cc1ccccc1)c1ccc(O)c(Cl)c1 | 36.5% (inactive)
34 | CC1CCC2(OC1)OC1CC3C4CC=C5CC(O)CCC5(C)C4CCC3(C)C1C2C (centres undefined) | 86% (inactive)

Test system: TK-10 renal
Test: as above
Settings: 10 µM unless noted

Row | SMILES | growth
35 | OCCN1CCCCCCC1 | 99.9% (inactive)
36 | O=[N+]([O-])c1cccc(SSc2cccc([N+](=O)[O-])c2)c1 | 109% (inactive)
37 | O=C1NC(N/N=C\C(O)C(O)C(O)CO)=N/C1=C/c1ccc(Cl)cc1 (centres undefined) | 54.4% [100 µM] (inactive) and -100% [100 µM] (active) and 89.6% [100 µM] (inactive)
38 | CCc1cc(C)cc(O)c1 | 98.6% (inactive)
39 | COc1ccc(Nc2ccc3ccccc3c2)cc1 | 77.2% (inactive)
40 | O=C(CO)C(O)C(O)C(O)C(O)CO (centres undefined) | 106% (inactive) and 102% (inactive)
41 | Nc1ncnc2c1ncn2C1OC(COP(=O)(O)O)C(O)C1O (centres undefined) | 122% (inactive)
42 | c1ccc(CNCCNCc2ccccc2)cc1 | 119% (inactive)
43 | Cc1cc2ccccc2cn1 | 103% (inactive) and 93.4% (inactive)
44 | CCCCCCCCCCNC(=O)CI | 15.5% (inactive)
45 | O=C1OC(c2ccccc2)=N/C1=C\c1ccccc1 | 117% (inactive)
46 | Cc1cc(-c2cc(C)c(O)c(C)c2)cc(C)c1O | 90.5% (inactive)
47 | O=C(O)CCCl | 107% (inactive)
48 | O=c1n(CC2CO2)c(=O)n(CC2CO2)c(=O)n1CC1CO1 (centres undefined) | 77.9% (inactive)
49 | Cl | 109% (inactive)
50 | O=c1[nH]cnc2c1ncn2C1OC(CO)C(O)C1O (centres undefined) | 113% (inactive) and 114% (inactive) and 106% (inactive)
51 | COc1cc(C(O)C2C(=O)OCC2C2(c3ccc4c(c3)OCO4)SCCCS2)cc(OC)c1OC (centres undefined) | 98.2% (inactive)
52 | CC(C)NCC(O)c1ccc(O)c(O)c1 (centres undefined) | 92.5% (inactive) and 87.4% (inactive)

Row | SMILES | growth
53 | CN1CNC(=O)NC1 | 112% (inactive) and 115% (inactive)
54 | Cc1ccc(S(=O)(=O)c2ccccc2)cc1 | 51.6% (inactive)
55 | O=C(O)/C=C\C(=O)Nc1cccc2ccccc12 | 107% (inactive) and 121% (inactive)
56 | N#CC(C#N)N=Nc1cc(Cl)ccc1Cl | 105% (inactive)
57 | Brc1ccc(SSc2ccc(Br)cc2)cc1 | 97.1% (inactive)
58 | COc1ccc(N/C=C/C2=[N+](C)c3ccccc3C2(C)C)c(OC)c1 | 106% (inactive)
59 | COc1ccc(C(=O)CC(c2ccccc2)C(C#N)c2ccccc2)cc1 (centres undefined) | 88% (inactive)
60 | CCOC(=O)c1c(C)cc(=O)oc1C | 121% (inactive)
61 | CCCCCCCCCCCCCCCc1ccc(N)c(OC2OC(CO)C(O)C(O)C2O)c1 (centres undefined) | 113% (inactive)
62 | CC(=O)OC(C)C(=O)NCC(C)O (centres undefined) | 113% (inactive)
63 | NC(=O)NCCCC(N)C(=O)O (centres undefined) | 99.3% (inactive)
64 | ClCCOCCOc1ccc(C2CCCCC2)cc1 | 108% (inactive)
65 | Fc1ccc([I+]c2ccc(F)cc2)cc1 | 71.2% (inactive)
66 | CC(C)C(C)(C)c1ccc(O)cc1 | 107% (inactive)
67 | Cn1cnc([N+](=O)[O-])c1Sc1ncn[nH]1 | 106% (inactive)
68 | O=C(Cc1ccccc1)c1ccc(O)c(Cl)c1 | 47.4% (inactive)
69 | CC1CCC2(OC1)OC1CC3C4CC=C5CC(O)CCC5(C)C4CCC3(C)C1C2C (centres undefined) | 101% (inactive)
